Experimental data reported in PubChem BioAssay AID1508625 (Wald Lab, School of Medicine, Case Western Reserve …, 2021).

Assay: enhancers of NK cell killing of ovarian tumor cells, primary screen, imaging, OVCAR3, primary NK cells, calcein-AM imaging (AID 1508625);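 also: compound given to NK cells 16 h before adding targets at 1.5 to 1 ratio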
Conditions: OVCAR3 lysis by primary NK cells, at 5 µM; z-score: measured here: robust Z-score, single-point normalisation

Row | Structure (SMILES) | corrected activity, negative = more killing | z-score
1 | COc1ccc(OC)c(NC(=O)c2cc3c(=O)n4ccccc4nc3s2)c1 | -6.86% | -1.95
2 | O=C(CSc1nnc(-c2cccc(Br)c2)o1)c1ccc2c(c1)CCCC2 | -3.57% | -1.33
3 | CCOc1ccc(N2CC(C(=O)Nc3cc(C)ccn3)CC2=O)cc1 (configuration not stated) | -3.29% | -1.23
4 | O=C(c1ccncc1)N1CCN(CC2CC=CCC2)CC1 (configuration not stated) | -3.11% | -1.39
5 | COC(=O)CCC(=O)NNC(=O)c1ccc(Br)cc1 | -3.77% | -1.49
6 | Cc1cc(C)n(C(=O)c2nn(C)cc2I)n1 | -2.43% | -0.913
7 | O=C(Cc1ccccc1)Nc1ccc2oc(-c3ccc(I)cc3)nc2c1 | -1.02% | -0.361
8 | CC1=C(C(=O)Nc2cccc(Cl)c2)C(c2cccc(Cl)c2)NC(=O)N1 (configuration not stated) | -1.94% | -0.84
9 | COc1ccc(S(=O)(=O)NCCc2ccccc2)c2ccccc12 | -3.37% | -1.46
10 | O=C(Nc1ccc(Br)cc1)C1CCN(S(=O)(=O)c2cccc3nonc23)CC1 | -3.15% | -0.893
11 | CC(C)OC(=O)CN1CCCN(S(=O)(=O)c2ccc(F)cc2)CC1 | -3.05% | -0.969
12 | CN(C)S(=O)(=O)c1ccc(C(O)=C2C(=O)C(=O)N(Cc3cccnc3)C2c2ccc(Cl)cc2)cc1 (configuration not stated) | -2.24% | -0.973
13 | Cc1ccccc1-n1nnnc1C(c1ccccc1)N(C)Cc1ccc(Cl)c(Cl)c1 (configuration not stated) | -1.59% | -0.695
14 | COc1cc2c(cc1NC(=O)Nc1cc3oc4ccccc4c3cc1OC)oc1ccccc12 | -6.21% | -1.85
15 | O=C(c1ccc(COCC(F)(F)F)o1)N1CCCCCC1 | -2.9% | -1.19
16 | O=C(NCc1ccccc1)c1ccc2c(=O)n(-c3cc(C(F)(F)F)ccc3Cl)c(=S)[nH]c2c1 | -5.46% | -1.74
